{"source": "PubChem BioAssay (EPA / NIEHS)", "note": "The source made the active and inactive calls. Rule for the calls: active = hit-call score of the fitted dose curve at least 0.9, where 1 is the maximum; inconclusive = response in the unintended direction; inactive = score below 0.9.", "data": [{"biological_target": "Peroxisome proliferator-activated receptor gamma (Homo sapiens) (UniProt P37231)", "sequence (P37231 whole entry, looked up)": "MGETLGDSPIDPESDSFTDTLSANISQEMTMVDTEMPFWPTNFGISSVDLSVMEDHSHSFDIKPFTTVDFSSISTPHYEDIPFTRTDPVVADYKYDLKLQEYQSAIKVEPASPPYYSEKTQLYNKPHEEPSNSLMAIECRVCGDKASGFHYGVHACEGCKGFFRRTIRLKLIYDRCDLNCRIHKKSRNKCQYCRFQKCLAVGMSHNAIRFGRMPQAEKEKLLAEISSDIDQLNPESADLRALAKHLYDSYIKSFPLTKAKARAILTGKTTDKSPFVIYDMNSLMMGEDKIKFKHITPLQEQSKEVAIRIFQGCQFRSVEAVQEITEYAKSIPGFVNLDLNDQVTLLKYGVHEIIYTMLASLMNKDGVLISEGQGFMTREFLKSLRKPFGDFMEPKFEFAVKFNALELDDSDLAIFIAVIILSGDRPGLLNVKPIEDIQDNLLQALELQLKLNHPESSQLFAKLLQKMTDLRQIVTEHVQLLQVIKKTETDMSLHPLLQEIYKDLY", "assay": "OT_PPARg_PPARgSRC1_1440: Odyssey Thera (OT) 24-hour Protein-Complementation Assay for Peroxisome Proliferator-activated Receptor Gamma/ SRC-1 Co-activator (AID 2283388);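 note: nuclear to cytoplasmic ratio of reconstituted Venus YFP fluorescence in fixed imaged cells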", "method": "OT_PPARg_PPARgSRC1_1440 is a cell-based assay that uses HEK293T, a human kidney cell line, with measurements taken at 24 hours after chemical dosing in a 384-well plate.OT_PPARg_PPARgSRC1_1440 is one of one assay component(s) measured or calculated from the OT_PPARg_PPARgSRC1_1440 assay. It is designed to make measurements of protein fragment complementation, a form of binding reporter, as detected with fluorescence intensity signals by Protein-fragment Complementation technology.Data from the assay component OT_PPARg_PPARgSRC1_1440 was analyzed into 1 assay endpoint. This assay endpoint, OT_PPARg_PPARgSRC1_1440, was analyzed in the positive analysis fitting direction relative to DMSO as the negative control and baseline of activity. Using a type of binding reporter, measures of receptor for gain-of-signal activity can be used to understand the binding at the pathway-level as they relate to the gene PPARG. Furthermore, this assay endpoint can be referred to as a primary readout, because the performed assay has only produced 1 assay endpoint. To generalize the intended target to other relatable targets, this assay endpoint is annotated to the nuclear receptor intended target family, where the subfamily is non-steroidal.\nThe OT PPARg/SRC-1 assay assessed receptor-chemical interactions using a rapidly maturing, intensely fluorescent mutant of YFP known as Venus, rationally dissected into two separate fragments. The fragments were obtained as follows: first, fragments coding for YFP1 and YFP2 (corresponding to amino acid residues 1-158 and 159-239 of the full length YFP, respectively) were generated by oligonucleotide synthesis (Blue Heron Biotechnology), and then PCR mutagenesis was used to generate the mutant fragments IFP1 and IFP2. Fusion constructs were transfected into HEK293T cells with a (Gly4Ser)2 linker between the PPARg/SRC-1 and YFP fragment genes to facilitate complementation when interacting proteins bring fragments into close proximity. The construct is transiently transfected in HEK293T cells 48 hours prior to treatment with test compounds. Cells are seeded into optical quality 384-well poly-D-lysine coated plates in MEM alpha medium (Invitrogen) supplemented with 10 percent FBS (Gemini Bio-Products) 1 percent penicillin and 1 percent streptomycin, and grown in 37C incubator equilibrated to 5 percent CO2. Cells are allowed to adhere for 24 hours prior to treatment with compounds of interest or controls for 24 hours. Cells are fixed in 4 percent formaldehyde and stained with Draq5 (BioStatus) to identify cells and subcellular compartment boundaries prior to signal detection. 8 Images per well were acquired on an Evotec Opera at 2 wavelengths (488 and 635nm), and the ratio of fluorescence in the nucleus relative to fluorescence in the cytoplasm (N/C Ratio) in the 488nm channel was calculated for a minimum of 350 cells per image.", "values": [{"smiles": "C1CCC(NC2CCCCC2)CC1", "outcome": "inactive"}, {"smiles": "CNC", "outcome": "inactive"}, {"smiles": "ClC1(Cl)C2(Cl)C3(Cl)C4(Cl)C(Cl)(Cl)C5(Cl)C3(Cl)C1(Cl)C5(Cl)C24Cl", "note": "(stereo not given)", "outcome": "inactive"}, {"smiles": "CCOP(=S)(OCC)SCSP(=S)(OCC)OCC", "outcome": "inactive"}, {"smiles": "ClC(Cl)=C(Cl)C(Cl)=C(Cl)Cl", "outcome": "inactive"}, {"smiles": "O=C(O)C(F)(F)C(F)(F)C(F)(F)C(F)(F)C(F)(F)C(F)(F)F", "outcome": "inactive"}, {"smiles": "COc1ccc(C=O)cc1OC", "outcome": "inactive"}, {"smiles": "CCCCOCCOC(C)=O", "outcome": "inactive"}, {"smiles": "O=c1[nH]c(=O)[nH]c(=O)[nH]1", "outcome": "inactive"}, {"smiles": "COc1ccc(C=O)cc1", "outcome": "inactive"}, {"smiles": "CCC[CH2][Sn]([CH2]CCC)([CH2]CCC)[O]C(=O)c1ccccc1", "AC50": "0.0331 µM (active)"}, {"smiles": "Fc1ccc(C2(Cn3cncn3)OC2c2ccccc2Cl)cc1", "note": "(stereo not given)", "outcome": "inactive"}, {"smiles": "Clc1nc(Cl)nc(Cl)n1", "outcome": "inactive"}, {"smiles": "Cl/C=C\\C[N+]12CN3CN(CN(C3)C1)C2", "outcome": "inactive"}, {"smiles": "O=C(OC1CCCCC1)c1ccccc1C(=O)OC1CCCCC1", "outcome": "inactive"}, {"smiles": "Oc1ccc(-c2ccccc2)cc1", "outcome": "inactive"}, {"smiles": "C[C@]12CC[C@H](O)CC1=CC[C@@H]1[C@@H]2CC[C@]2(C)C(=O)CC[C@@H]12", "outcome": "inactive"}, {"smiles": "Oc1cccc2cccnc12", "outcome": "inactive"}, {"smiles": "BrCCBr", "outcome": "inactive"}, {"smiles": "OCC(O)CCl", "note": "(stereo not given)", "outcome": "inactive"}, {"smiles": "CCC[CH2][Sn]([Cl])([Cl])[Cl]", "outcome": "inactive"}, {"smiles": "NNC(=S)NN", "outcome": "inactive"}, {"smiles": "CC(C)(c1ccccc1)c1ccc(O)c(C(C)(C)c2ccccc2)c1", "outcome": "inactive"}, {"smiles": "CC(C)C1CCC(Cc2ccc(Cl)cc2)C1(O)Cn1cncn1", "note": "(stereo not given)", "outcome": "inactive"}, {"smiles": "CCOP(=S)(OCC)Oc1nc(Cl)c(Cl)cc1Cl", "outcome": "inactive"}, {"smiles": "CC(C)OC(=O)Nc1ccccc1", "outcome": "inactive"}, {"smiles": "C[C@@H]1C[C@@H]([C@H](O)CC2CC(=O)NC(=O)C2)C(=O)[C@@H](C)C1", "outcome": "inactive"}, {"smiles": "CC12CC1(C)C(=O)N(c1cc(Cl)cc(Cl)c1)C2=O", "note": "(stereo not given)", "outcome": "inactive"}, {"smiles": "Clc1ccc(C2(Cn3cncn3)CC(Br)CO2)c(Cl)c1", "note": "(stereo not given)", "outcome": "inactive"}, {"smiles": "CC(C)(OO)c1ccccc1", "outcome": "inactive"}, {"smiles": "CCC1(c2ccc(N)cc2)CCC(=O)NC1=O", "note": "(stereo not given)", "outcome": "inactive"}, {"smiles": "OCc1ccco1", "outcome": "inactive"}, {"smiles": "Cc1ccccc1C(=O)Nc1cccc(OC(C)C)c1", "outcome": "inactive"}, {"smiles": "O=C/C=C/c1ccccc1", "outcome": "inactive"}, {"smiles": "C=CC(=O)OCCCCCC(C)C", "outcome": "inactive"}, {"smiles": "CCC(C)(C)c1ccc(O)c(C(C)(C)CC)c1", "outcome": "inactive"}, {"smiles": "C=CCc1ccc(OC)cc1", "outcome": "inactive"}, {"smiles": "CN(C)N=O", "outcome": "inactive"}, {"smiles": "CC(C)(C)c1cc(O)ccc1O", "outcome": "inactive"}, {"smiles": "O=C1C(Cl)=C(Cl)C(=O)c2ccccc21", "AC50": "11.8 µM (active)"}]}]}
